Compounds without any hit were thinned out: in the full panel of roughly 79,000, 15% have a hit. Cut-off read from the data, not from the text of the source: active = growth inhibition above about 70%; inactive = the rest.
What was measured:
[1] = NCI Yeast Anticancer Drug Screen. Data for the rad50 strain (AID 155);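 note: 0% = growth of vehicle-only cultures of the same strain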; details: S. cerevisiae rad50 strain growth inhibition; at 50.0 µM; hits give high values
How it was run: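 Genetically altered yeast (DNA repair pathway); compound treatment; growth inhibition vs vehicle ctrl.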

[2] = NCI Yeast Anticancer Drug Screen. Data for the mec2-1 strain (AID 157); details: S. cerevisiae mec2-1 strain, at 50.0 µM, hits give high values
How it was run: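 mec2-1 yeast strain, carrying an alteration in DNA damage repair or cell cycle control, was exposed to compounds; growth inhibition was measured relative to vehicle-treated controls.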

[3] = NCI Yeast Anticancer Drug Screen. Data for the sgs1 mgt1 strain (AID 161);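 note: 0% = growth of cultures given vehicle only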; details: S. cerevisiae sgs1 mgt1 strain, at 50.0 µM, hits give high values
How it was run: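 Growth of a repair-deficient yeast mutant was monitored after compound treatment and expressed as inhibition relative to vehicle-treated cultures.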

[4] = NCI Yeast Anticancer Drug Screen. Data for the cln2 rad14 strain (AID 165);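 note: 0% = growth equal to vehicle treated cultures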; details: S. cerevisiae cln2 rad14 strain, at 50.0 µM, hits give high values
How it was run: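 Yeast carrying cln2 and rad14 alterations (cell cycle control and DNA damage repair) were exposed to compounds. Growth inhibition was measured against vehicle-treated controls.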

[5] = NCI Yeast Anticancer Drug Screen. Data for the bub3 strain (AID 167); details: S. cerevisiae bub3 mutant strain, at 50.0 µM, hits give high values
How it was run: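 Yeast carrying a defined mutation is treated with each compound, and growth is compared with that of vehicle-exposed cells to give inhibition.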

[6] = NCI Yeast Anticancer Drug Screen. Data for the mlh1 rad18 strain (AID 175); details: S. cerevisiae mlh1 rad18 strain growth inhibition; at 50.0 µM; hits give high values
How it was run: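 Growth inhibition of the yeast strain was measured after compound exposure and expressed relative to vehicle-treated controls. The strain carries defined defects in DNA damage repair.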

Measured: growth inhibition

C/C(=N/O)c1ccc[cH-]1.[Fe+2].c1cc[cH-]c1
inactive: [1] 20.1% | [2] -5.3% | [3] 0.45% | [4] -0.8% | [5] -8.4% | [6] -11.5%

C#CC(C)(C)OC(=O)Nc1cccc(Cl)c1
inactive: [1] 12.8% | [2] -11.3% | [3] -16.1% | [4] -8.35% | [5] -20.6% | [6] 10.7%

C[N+]1(CC(O)c2ccccc2)CCCC1 (stereo not given)
inactive: [1] 3.55% | [2] 13.3% | [3] -0.25% | [4] 32.6% | [5] 6.3% | [6] -10.8%

[N-]=[N+]=NC[C@H]1OCO[C@H](CN=[N+]=[N-])[C@@H](OCCOCCCl)[C@@H]1OCCOCCCl
inactive: [1] -13.1% | [2] -23.4% | [3] -10.6% | [4] -21.1% | [5] -28.8% | [6] -15.8%

Cc1cc2c(=O)c3ccccc3oc2c(C#N)c1C
inactive: [1] 19.6% | [2] 8.25% | [3] 9.2% | [4] -15.4% | [5] 18.3% | [6] 16.9%

Cc1cc2c(C(C)C)c(O)c(O)c(C=Nc3cccc(O)c3)c2c(O)c1-c1c(C)cc2c(C(C)C)c(O)c(O)c(C=Nc3cccc(O)c3)c2c1O
inactive: [1] 27.8% | [2] 26% | [3] 44% | [4] 46.1% | [5] 50.8% | [6] 58.3%

CC(C)CC1OCC(C)(C)CO1
inactive: [1] -0.6% | [2] -12.4% | [3] -11.3% | [4] -7.05% | [5] -7.9% | [6] -9.8%

O=[N+]([O-])c1ccc(Nc2ccccc2)nc1
inactive: [1] -22.7% | [2] -35.5% | [3] 7.35% | [4] 2.7% | [5] -5.5% | [6] -5.05%

O=c1c2ccccc2nc(-c2ccccc2)n1NC(=S)Nc1ccccc1
inactive: [1] -27.9% | [2] -42.6% | [3] -39.8% | [4] -13.8% | [5] -19.9% | [6] -19%

CCOC(=O)C1CC1Cc1ccccc1 (stereo not given)
inactive: [1] -18.1% | [2] -9.95% | [3] -2.2% | [4] -7.2% | [5] 6.05% | [6] -2.95%

O=C(N/C(=C/c1ccccc1)C(=O)N1CCN(C(=O)/C(=C\c2ccccc2)NC(=O)c2ccccc2)CC1)c1ccccc1
inactive: [1] 0.9% | [2] -0.45% | [3] -8.05% | [4] -5.7% | [5] -6.8% | [6] -2.95%

CCCCCCCCCCCCCCS(=O)(=O)CCCl
inactive: [1] -5.85% | [2] -6.1% | [3] -21.2% | [4] -6.1% | [5] -5.2% | [6] -7.5%

CCOC(=O)C1=CC(C)(C(=O)OCC)Nc2c(nc(SC)n(C)c2=O)N1 (stereo not given)
inactive: [1] -19.4% | [2] -21.2% | [3] -16.3% | [4] 16.8% | [5] -1.55% | [6] 14.2%

O=C1NCCCC1O (stereo not given)
inactive: [1] 0.5% | [2] -16.5% | [3] 8% | [4] 5.35% | [5] -6.1% | [6] -2.9%

COc1c2c(c(OC)c3c1C(=O)c1ccccc1C3=O)CC=CC2
inactive: [1] -10.6% | [2] 4.7% | [3] -15.4% | [4] -14.7% | [5] -4% | [6] -4.3%

COc1ccccc1C1CCCCC1OS(=O)(=O)c1ccc(C)cc1 (stereo not given)
inactive: [1] -1.15% | [2] 3.45% | [3] -18.4% | [4] -9.65% | [5] 12.2% | [6] -9.8%

CCOC(=O)C(=CNc1cc(C(F)(F)F)ccc1N1CCOCC1)C(=O)OCC
inactive: [1] -1.4% | [2] -15.2% | [3] -9.5% | [4] 18.6% | [5] 2.25% | [6] -0.1%

O=C(O)c1c[nH]c2c(Cl)cccc2c1=O
inactive: [1] 18.9% | [2] -16.4% | [3] 4.3% | [4] 10.8% | [5] 18.4% | [6] 14.4%

C/C(CCc1ccccc1)=N\Nc1ccc([N+](=O)[O-])cc1[N+](=O)[O-]
inactive: [1] -31.9% | [2] -44.6% | [3] -2.9% | [4] -17% | [5] -17.4% | [6] -19.4%

CC(=O)N(C)c1ccc(C)cc1
inactive: [1] -14.9% | [2] -1.05% | [3] -4.35% | [4] -27.6% | [5] -4.2% | [6] 7%

CCCCCCC1(/C=C/c2ccc(Cl)cc2Cl)OCCCO1
inactive: [1] 3.3% | [2] 9.1% | [3] -5.45% | [4] -2.75% | [5] 11.8% | [6] 3.65%

C1=C/CCC2OC2CC/C=C/CC/1 (stereo not given)
inactive: [1] -9.8% | [2] -55.2% | [3] -24.8% | [4] 11.8% | [5] -29.2% | [6] -4.2%

O=C(CCC1CCCCC1=O)c1ccc(Br)cc1 (stereo not given)
inactive: [1] 6.2% | [2] -15.8% | [3] 12.7% | [4] -6.95% | [5] -6.55% | [6] -10.2%

C=CCCCCCCCCC(=O)NCc1cccnc1
inactive: [1] 24.4% | [2] 9.15% | [3] 29.6% | [4] 20.1% | [5] 6.8% | [6] 64%

Cc1cn(C2CC(N(C)C)C(CO)O2)c(=O)[nH]c1=O (stereo not given)
inactive: [1] -28.2% | [2] -25.8% | [3] -18.4% | [4] 12.3% | [5] -28.3% | [6] -34.8%

O=C(O)c1ncn2c(=O)n(CCCl)nnc12
inactive: [1] -18.9% | [2] -16.4% | [3] -15.8% | [4] -27.8% | [5] -0.55% | [6] 9.2%

Cc1occc1C(=S)Nc1ccc(Cl)c(/C=N/OC2CCCC2)c1
inactive: [1] 13.2% | [2] 26.1% | [3] 25.1% | [4] 30.7% | [5] 19.3% | [6] 18.8%

Nc1c(Br)cc(Br)c(C(=O)O)c1Br
inactive: [1] 6.35% | [2] -16.1% | [3] 10.8% | [4] 2.8% | [5] -15.2% | [6] -1.75%

CC(=O)OC1CCC2(C)C(C1)CC(OC(C)=O)C1C2CC(OC(C)=O)C2(C)C(C(C)CC=C(c3ccccc3)c3ccccc3)CCC12 (stereo not given)
inactive: [1] 0.1% | [2] 11.6% | [3] -4.1% | [4] -13.7% | [5] -39.9% | [6] 8.45%

CCCCCC(CCCCC)c1ccccn1
inactive: [1] -14.3% | [2] -11.4% | [3] 3.95% | [4] 22.4% | [5] 26.9% | [6] 4.1%

COc1cc2ccnc([C@@H](OC(=O)c3ccccc3)c3ccc(OC)c(OC)c3OC)c2cc1OC
inactive: [1] 10.4% | [2] 9.25% | [3] 40.9% | [4] 6.25% | [5] 0.05% | [6] 52.4%

CCCOC(=O)/C=C/C(=O)N1CC(C)N(C(=O)/C=C/C(=O)OCCC)CC1C (stereo not given)
inactive: [1] 3.85% | [2] -1.25% | [3] 9.6% | [4] 42.6% | [5] -2.9% | [6] 25.2%

Nc1ccc(S(=O)(=O)c2ccc(Nc3ccnc4cc(Cl)ccc34)cc2)cc1
inactive: [1] 23.1% | [2] 13.6% | [3] 5.05% | [4] 7.55% | [5] 1.6% | [6] 12.8%

CN(C)CC(CN(C)C)C(=O)C(C)(C)C
inactive: [1] 9.45% | [2] -1.95% | [3] 22.7% | [4] -7.7% | [5] 7.8% | [6] 13.8%

O=c1c2cnc3c4cccnc4ccc3c2[nH]n1-c1ccccc1
inactive: [1] -22.6% | [2] 8.15% | [3] 14.2% | [4] -15.4% | [5] -9.85% | [6] -2.8%

Fc1ccc(C2=NOC3COC4C=CC=CC4OCC23)cc1 (stereo not given)
inactive: [1] -29.2% | [2] -34.9% | [3] -22.9% | [4] -9.15% | [5] -45.1% | [6] -42.2%

Cc1ccc(NC(=O)CC/C(CC(=O)C(C)(C)C)=N/NC(=O)C(N)=O)cc1C
inactive: [1] -2.75% | [2] -9.95% | [3] 10.5% | [4] 10.6% | [5] 8.55% | [6] 5.1%

COC(=O)c1ccccc1/C=C1\SC(=S)NC1=O
inactive: [1] -1.6% | [2] 6.3% | [3] 17.9% | [4] -9.85% | [5] -4.95% | [6] -0.7%

O=C(Nc1ccccc1C(=O)O)C(=O)C(C(=O)c1ccccc1-c1ccccc1)C1OC(=O)c2ccccc21 (stereo not given)
inactive: [1] 26.1% | [2] 5.65% | [3] 4.2% | [4] -38.6% | [5] 6.25% | [6] 13.9%

C[n+]1ccccc1C(O)C(O)c1cccc[n+]1C (stereo not given)
inactive: [1] 6.05% | [2] 1.65% | [3] 8.85% | [4] 23.4% | [5] -8.45% | [6] 9.6%

From PubChem BioAssay (NCI)
